Experimental data: PubChem BioAssay (EPA / NIEHS)
The source made the active and inactive calls. The calls were made as follows: active = hit-call score of the fitted dose curve at least 0.9, where 1 is the maximum; inactive = score below 0.9.

Legend:
[1] = BSK_CASM3C_SRB: Viability Assessment in the BioMAP Diversity Plus: CASM3C Assay (AID 2283050); settings: primary human coronary artery smooth muscle cells;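 also: total protein by SRB staining as cytotoxicity measure in parallel cultures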
[2] = read-out: Thrombomodulin, THBD (gene 7056); test: BSK_CASM3C_Thrombomodulin: BioMAP Diversity Plus: CASM3C Assay for Thrombomodulin Biomarker Activity (AID 2283051); settings: primary human coronary artery smooth muscle cells; actives raise or lower the signal;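 also: thrombomodulin protein level measured by ELISA 24 h after dosing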
[3] = read-out: Tissue Factor, F3 (gene 2152); test: BSK_CASM3C_TissueFactor: BioMAP Diversity Plus: CASM3C Assay for Tissue Factor Biomarker Activity (AID 2283052); settings: primary human coronary artery smooth muscle cells; actives raise or lower the signal;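 also: cell surface tissue factor protein level read by ELISA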
[4] = read-out: Interferon-gamma inducible Protein 10 (IP10), CXCL10 (gene 3627); test: BSK_hDFCGF_IP10: BioMAP Diversity Plus: hDFCGF Assay for Interferon-gamma inducible Protein 10 (IP10) Biomarker Activity (AID 2283053); settings: primary human foreskin fibroblasts; actives raise or lower the signal
In short: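 Human foreskin fibroblast primary cells (hDFCGF system) were dosed with chemical and assayed at 24 h; IP-10 measured by ELISA. Activity fitted bidirectionally relative to DMSO negative control as baseline.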

[5] = read-out: Urokinase-type plasminogen activator receptor (uPAR), PLAUR (gene 5329); test: BSK_CASM3C_uPAR: BioMAP Diversity Plus: CASM3C Assay for Urokinase-type plasminogen activator receptor (uPAR) Biomarker Activity (AID 2283054); settings: primary human coronary artery smooth muscle cells; actives raise or lower the signal;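 also: cell-surface uPAR protein level quantified by ELISA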
[6] = read-out: Vascular cell adhesion molecule 1 (VCAM1), VCAM1 (gene 7412); test: BSK_CASM3C_VCAM1: BioMAP Diversity Plus: CASM3C Assay for Vascular cell adhesion molecule 1 (VCAM1) Biomarker Activity (AID 2283055); settings: primary human coronary artery smooth muscle cells; actives raise or lower the signal;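 also: VCAM-1 protein level quantified by ELISA on the cells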
[7] = read-out: Collagen III, COL3A1 (gene 1281); test: BSK_hDFCGF_CollagenIII: BioMAP Diversity Plus: hDFCGF Assay for Collagen III Biomarker Activity (AID 2283056); settings: primary human foreskin fibroblasts; actives raise or lower the signal
In short: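 Cells: human foreskin fibroblasts, primary. Dosing followed by 24 h incubation, then ELISA for collagen III. Both increases and decreases scored relative to DMSO.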

[8] = read-out: Epidermal growth factor receptor (EGFR), EGFR (gene 1956); test: BSK_hDFCGF_EGFR: BioMAP Diversity Plus: hDFCGF Assay for Epidermal growth factor receptor (EGFR) Biomarker Activity (AID 2283057); settings: primary human foreskin fibroblasts; actives raise or lower the signal
In short: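 Primary human foreskin fibroblasts were exposed to compound for 24 h, after which cell-surface EGFR was quantified by ELISA. Activity was fitted bidirectionally against the DMSO negative control as baseline.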

[9] = read-out: Interleukin-8 (IL8), CXCL8 (gene 3576); test: BSK_hDFCGF_IL8: BioMAP Diversity Plus: hDFCGF Assay for Interleukin-8 (IL8) Biomarker Activity (AID 2283058); settings: primary human foreskin fibroblasts; actives raise or lower the signal
In short: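 IL-8 levels from compound-treated primary human fibroblasts were read by ELISA at 24 h, with DMSO serving as baseline for bidirectional fitting.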

[10] = BSK_hDFCGF_Proliferation: Cell Proliferation Assessment in the BioMAP Diversity Plus: hDFCGF Assay (AID 2283059); settings: primary human foreskin fibroblasts;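 also: curves fitted for both rise and fall of signal versus DMSO baseline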
In short: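 Total protein read at 560 nm after 0.1% SRB staining of TCA-fixed human skin fibroblasts, […]. Activity is fitted in both directions relative to DMSO as baseline.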

Measured: AC50

O=C(O)c1cc(Oc2ccc(C(F)(F)F)cc2Cl)ccc1[N+](=O)[O-]
inactive: all assays above

CCCOCC(=Nc1ccc(Cl)cc1C(F)(F)F)n1ccnc1
inactive: [1] | [3] | [5]
active: [2] 20.9 µM | [4] 31.1 µM | [6] 20 µM | [7] 29.4 µM | [8] 33.8 µM | [9] 38.3 µM | [10] 21.2 µM

CC[C@H](C)[C@H]1O[C@]2(C=C[C@@H]1C)C[C@@H]1C[C@@H](C/C=C(\C)[C@@H](O[C@H]3C[C@H](OC)[C@@H](O[C@H]4C[C@H](OC)[C@@H](NC)[C@H](C)O4)[C@H](C)O3)[C@@H](C)/C=C/C=C3\CO[C@@H]4[C@H](O)C(C)=C[C@@H](C(=O)O1)[C@]34O)O2
active: [1] 11.6 µM | [4] 4.28 µM | [5] 12.3 µM | [6] 12 µM | [7] 5.53 µM | [8] 11.7 µM | [9] 6.99 µM | [10] 1.43 µM
inactive: [2] | [3]

CNC(=O)ON=C(C)SC
inactive: all assays above

CCOC(=O)COc1cc(-c2nn(C)c(OC(F)F)c2Cl)c(F)cc1Cl
inactive: all assays above

COc1cccc(C(=O)NN(C(=O)c2cc(C)cc(C)c2)C(C)(C)C)c1C
inactive: all assays above

C#CCC1=C(C)C(OC(=O)C2C(C=C(C)C)C2(C)C)CC1=O (stereo not given)
active: [4] 29.6 µM | [7] 29.4 µM | [9] 37.8 µM | [10] 31.5 µM
inactive: all other assays above

CCC(=NOC/C=C/Cl)C1=C(O)CC(C2CCOCC2)CC1=O (stereo not given)
inactive: all assays above

CON=C(C(=O)OC)c1ccccc1CON=C(C)c1cccc(C(F)(F)F)c1
active: [6] 8.45 µM | [7] 1.47 µM | [8] 2.78 µM | [10] 2.77 µM
inactive: all other assays above

C[N+]1(C)CCCCC1
inactive: all assays above

CCOP(=O)(SC(C)CC)N1CCSC1=O (stereo not given)
inactive: all assays above

CCOP(=S)(OCC)Oc1ccc([N+](=O)[O-])cc1
active: [2] 15.4 µM | [4] 20 µM | [10] 14.2 µM
inactive: all other assays above

FC(F)C(F)(F)OCC(Cn1cncn1)c1ccc(Cl)cc1Cl (stereo not given)
active: [4] 27.8 µM | [10] 5.24 µM
inactive: all other assays above

O=c1ccc(=O)[nH][nH]1
inactive: all assays above

COP(=O)(NC(C)=O)SC (stereo not given)
inactive: all assays above

CC(Oc1cccc(Cl)c1)C(=O)O (stereo not given)
inactive: all assays above

CCc1cccc(CC)c1N(COC)C(=O)CCl
active: [4] 11.2 µM | [7] 11.1 µM | [10] 13.8 µM
inactive: all other assays above

CCOP(=O)(NC(C)C)Oc1ccc(SC)c(C)c1 (stereo not given)
inactive: all assays above
